The source of these data is PubChem BioAssay AID1851 (National Center for Advancing Translational Sciences (NCATS), 2009).

Several values for one entry are separate records, joined by “and”; a condition that tells them apart may be missing. Equal values may be shown once. About 5,700 (36%) of roughly 16,000 compounds were called active. Inconclusive results (about 24%) are left out. This is one part of the list. A number with no mark means an inactive call. The call rests on the fitted dose curve; in most records, active means well fitted curve in the direction sought with a large enough effect; inconclusive means small, poorly fitted or top-dose-only effect, or effect the other way; inactive means no such curve, though single readings can be large or run the other way.
On the % scale 0 is the no-effect control and ±100 the full control effect.

For this assay, the target named is Cytochrome P450 1A2 (Homo sapiens) (UniProt P05177). The assay is described as follows: Cytochrome panel assay with activity outcomes. Conditions: recombinant CYP, pro-luciferin dealkylation, luminescence, p450-cyp1a2; series mostly up to 57.1 µM; activity, negative = inhibition: at the top concentration.
Cytochrome P450 1A2 (Homo sapiens), sequence (P05177 whole entry, looked up): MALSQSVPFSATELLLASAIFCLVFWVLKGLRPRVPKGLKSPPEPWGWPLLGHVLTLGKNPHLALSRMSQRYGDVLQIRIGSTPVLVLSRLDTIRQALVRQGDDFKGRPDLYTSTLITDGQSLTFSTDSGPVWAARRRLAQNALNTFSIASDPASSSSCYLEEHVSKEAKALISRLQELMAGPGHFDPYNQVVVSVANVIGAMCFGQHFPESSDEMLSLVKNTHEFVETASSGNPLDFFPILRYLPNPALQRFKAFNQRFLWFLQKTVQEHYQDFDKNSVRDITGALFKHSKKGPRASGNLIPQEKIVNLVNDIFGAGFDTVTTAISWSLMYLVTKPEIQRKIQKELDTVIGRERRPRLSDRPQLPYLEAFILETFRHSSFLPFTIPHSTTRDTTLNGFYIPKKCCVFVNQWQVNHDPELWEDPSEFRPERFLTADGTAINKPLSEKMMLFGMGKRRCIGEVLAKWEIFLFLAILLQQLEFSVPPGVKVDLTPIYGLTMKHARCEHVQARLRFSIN
For the compound `CCNC(=O)CC1C(=O)N(c2ccc(F)cc2)C(=O)N1CCc1ccc(OC)cc1` (centres undefined), the “activity, negative = inhibition” value was -10.7%.

`CCn1c(-c2ccccc2Cl)nn(CC(=O)Nc2ccccc2OC)c1=S`: the AC50 result is “inactive”.

Take `CC(=O)NCCC(=O)Nc1sc2c(c1-c1nc3ccccc3[nH]1)CCCC2`: the AC50 is 7.08 µM (active).

Turning to `COc1cc(-c2[o+]c3cc(O)cc(O)c3cc2O)cc(O)c1O`, the “activity, negative = inhibition” value is -19.9% [at 2.29 µM].

For `Cc1cccc(N(C)C(=S)Oc2ccc3ccccc3c2)c1`, the AC50 was 2.51 µM (active).

Regarding `COc1ccc(COC2OC[C@]3(C)[C@H]4C5=C(CN3C(=O)OC(C)(C)C)[C@H](C)C(CO)C(CO)C5CC[C@@H]24)cc1` (some centres undefined), the “activity, negative = inhibition” value was -11.3%.

As to `COc1ccc(CCN(C)CCC(=O)Nc2c(C)cc(C)cc2C)cc1OC`, the “activity, negative = inhibition” value was 1.14%.

Regarding `O=C(NCCCN1CCOCC1)C1COc2ccccc2O1` (centres undefined), the “activity, negative = inhibition” value is 5.54%.

Turning to `CCn1c(SCC(=O)Nc2sc3c(c2C#N)CCC(C(C)(C)C)C3)nnc1-c1ccco1` (centres undefined), the “activity, negative = inhibition” value is -14.1%.

`COC(=O)C/C=C\[C@@H](C)[C@@H](/C=N\OC[C@@H](O)COCc1ccco1)NS(=O)(=O)c1ccc(C)cc1`: the activity, negative = inhibition is 3.98% [at 11.4 µM].

Consider `COc1ccc(C(=O)NC(C)c2cc(OC)c(OC)cc2Br)cc1` (centres undefined), for which the AC50 was 14.1 µM (active).

Take `Cc1ccc(NC(=O)C2CCN(S(C)(=O)=O)CC2)cc1`: the “activity, negative = inhibition” value was 14.6%.

`O=c1c(Cl)c(N2CCN(S(=O)(=O)c3ccc(F)cc3)CC2)cnn1-c1cccc(Cl)c1`: the “activity, negative = inhibition” value was -4.11%.

`O=C(Oc1ccccc1)N1CCC2(CC1)CCN(c1ncccn1)CC2`: the “activity, negative = inhibition” value was -11.2%.

On to `COc1ccc(/C=N/NC(=O)c2cccc([N+](=O)[O-])c2)cc1OS(=O)(=O)c1ccc(C)cc1`, for which the “activity, negative = inhibition” value is -9.99%.

For `COc1cc(C(=O)Nc2cc(C(F)(F)F)ccc2Cl)cc(OC)c1OC`, the AC50 was 5.01 µM (active).

As for `[N-]=[N+]=Nc1ccc(C(=O)CSC[C@@H](NC(=O)CC[C@@H](N)C(=O)O)C(=O)NCC(=O)O)cc1`, the “activity, negative = inhibition” value is -18.2%.

Consider `Nc1ncnc2c([C@@H]3O[C@@H](CO)[C@H](O)[C@@H]3O)nsc12`, for which the activity, negative = inhibition is -16.8% [at 2.29 µM].

With `O=C(Oc1ccccc1[N+](=O)[O-])c1cccnc1`, the AC50 was 20 µM (active).

As for `CCc1cc2c(nc1CC)CCN(CC/C(C)=N/O[C@@H](C)c1cn([C@H](CO)Cc3ccccc3)nn1)C2`, the activity, negative = inhibition was -13.3% [at 11.4 µM] and 1.01% [at 11.4 µM].

Turning to `CC(C)(C)c1cc2c(O)c(c1)Cc1cc(C(C)(C)C)cc(c1O)Cc1cc(C(C)(C)C)cc(c1O)Cc1cc(C(C)(C)C)cc(c1O)Cc1cc(C(C)(C)C)cc(c1O)Cc1cc(C(C)(C)C)cc(c1O)Cc1cc(C(C)(C)C)cc(c1O)Cc1cc(C(C)(C)C)cc(c1O)C2`, the activity, negative = inhibition is -14.2% [at 11.4 µM].

Regarding `CCn1c(C)c(C)c2cc(C(=O)Nc3cccc(Cl)c3)ccc21`, the AC50 is 3.16 µM (active).

For `CN(C)Cc1ccccc1-c1nccc(NCc2cccs2)n1`, the AC50 was 0.794 µM (active).

For `CCOC(=O)NC(=O)CSc1nc2ccc(OCC)cc2[nH]1`, the AC50 is 2.51 µM (active).

Regarding `COc1cccc(-c2cc(NCCc3c[nH]c4ccc(OC)cc34)ncn2)c1`, the AC50 is 0.794 µM (active).

For `CC(C)NC(=O)N1CC2(CCN(S(=O)(=O)c3ccccc3)CC2)C1`, the “activity, negative = inhibition” value was -9.07%.

In the case of `Cc1cc2c(ncn2Cc2ccccc2)c([N+](=O)[O-])c1C`, the AC50 is 5.62 µM (active).

As for `Cc1cc(OCCNCCO)cc(C)c1Cl`, the AC50 was 2 µM (active).

As for `CC(=O)c1cccc(NS(=O)(=O)c2ccc(N/C=C\C(=O)c3ccc(F)cc3)cc2)c1`, the AC50 was 10 µM (active).

Turning to `CC(C)C(O)(C(C)C)C(C)C`, the activity, negative = inhibition is -8.65% [at 11.4 µM].

Turning to `CN(C)S(=O)(=O)Oc1ccc(Cl)cc1C(=O)Nc1cccc(C(F)(F)F)c1`, the AC50 was 7.08 µM (active).

As for `CN(C)CCOC(=O)c1ccc(N)cc1`, the activity, negative = inhibition is 1.14% [at 11.4 µM].

For `COCC(=O)N1CCC2(CCCN(Cc3ccccc3)C2)CC1`, the “activity, negative = inhibition” value was -11.7%.

`COC(=O)[C@@H]1C[C@H]1[C@@H](NC(=O)c1ccccc1)c1ccccc1`: the AC50 was 5.01 µM (active).

As for `O=C(O)c1cc(-c2ccc(-c3ccc(-c4cc(C(=O)O)c5cc(Cl)ccc5n4)cc3)cc2)nc2ccc(Cl)cc12`, the activity, negative = inhibition is -18.1% [at 2.29 µM].

With `CCN(CC)S(=O)(=O)c1ccc2c(c1)nc(SCC(=O)N1CCOCC1)n2-c1ccccc1OC`, the “activity, negative = inhibition” value is 13%.

On to `COc1cccc2c1C(=O)c1c(O)c3c(c(O)c1C2=O)C[C@](O)(C(=O)CO)C[C@H]3O[C@@H]1C[C@H](N)[C@H](O)[C@H](C)O1`, for which the activity, negative = inhibition was -12.4% [at 25.6 µM].

For the compound `Cc1cc2c(cc1C)NC1=C(N2)O[C@H](c2c[nH]c3ccc(COc4ccccc4)cc23)C1=O`, the AC50 is 2.51 µM (active).

Turning to `CCN(CC)CCOC(=O)C(c1ccccc1)c1ccccc1`, the AC50 is 5.01 µM (active).

As to `O=C1C2=C(Nc3cc([N+](=O)[O-])ccc3N2)O[C@@H]1c1c[nH]c2ccc(COc3ccccc3)cc12`, the AC50 is 2.51 µM (active).

Turning to `Cc1ccccc1NC(=O)CSc1nnc(-c2ccccc2)n1-c1ccccc1`, the “activity, negative = inhibition” value is -28.6%.

On to `O=C(C1CCN(S(=O)(=O)N2CCOCC2)CC1)N1CCN(c2ccccc2)CC1`, for which the “activity, negative = inhibition” value is -17.5%.

Take `Cc1cccc(-c2n[nH]c([N+](=O)[O-])n2)c1`: the AC50 was 14.1 µM (active).

As to `CCCCSc1ccc2nc(-c3ccc(C#N)cc3)cn2c1`, the AC50 was 2.82 µM (active).

Take `Cn1c(=O)c(-c2ccc(F)cc2)nc2cnc(Oc3ccccc3)nc21`: the AC50 was 0.316 µM (active).

Take `O=c1c2ccccc2nc(-c2ccc(Br)cc2)n1Cc1ccccc1`: the AC50 is 10 µM (active).

As for `CCc1ccc(Nc2ncccc2C#N)cc1`, the AC50 is 1.26 µM (active).

Turning to `COCCn1c(=O)c(CCc2ccccc2)nc2cnc(OC)nc21`, the AC50 is 10 µM (active).

On to `CCOC(=O)C1=C(CSc2nc3ccccc3s2)NC(=O)NC1c1cc(C)ccc1C` (centres undefined), for which the “activity, negative = inhibition” value was -22.3%.

`COc1ccc(C(=O)CCN(C)C)c2ccccc12`: the AC50 was 1.58 µM (active).

As for `C=CCOc1cccc(/C=N/NC(=O)C(=O)NCc2ccco2)c1`, the “activity, negative = inhibition” value is -7.74%.

`Cc1cc(C)cc(-n2c(C)cc(C=C(C#N)C#N)c2C)c1`: the “activity, negative = inhibition” value was -17.1%.

Turning to `Cc1cccc(N2CCN(CC(=O)Nc3ccc(-n4cnnn4)cc3)CC2)c1C`, the “activity, negative = inhibition” value is 1.94%.

On to `COc1cc(NCCC(=O)O)c2ncccc2c1`, for which the activity, negative = inhibition is -18.1% [at 11.4 µM].

For the compound `O=C(Cc1c[nH]c2ccccc12)OCC(=O)c1ccccc1`, the AC50 was 12.6 µM (active).

In the case of `CNC(=O)Oc1ccc2c(c1)[C@@]1(C)CCN(C)[C@@H]1N2C`, the “activity, negative = inhibition” value was -15.8%.

`OC[C@@H](O)CNc1ncnc2ccccc12`: the activity, negative = inhibition was -18.7% [at 11.4 µM].

In the case of `CCOc1cc(/C=C2/C(=N)N3C=CSC3=NC2=O)ccc1OCCCOc1ccccc1C`, the “activity, negative = inhibition” value is -27.4%.

With `COc1ccccc1CNc1cc(-c2c(C)noc2C)ncn1`, the AC50 is 5.01 µM (active).

As usually defined, the AC50 is the concentration giving half of the maximal activity seen.
